Assay outcomes deposited in PubChem by National Center for Advancing Translational Sciences (NCATS).
A selection: hits, their analogues and other compounds. The true share with any hit is near 19%.
IL-1B inflam inh – qHTS for Inhibitors of Inflammasome Signaling: IL-1-beta AlphaLISA Primary Screen | THP-1 LPS/ATP IL-1B secretion, AlphaLISA, 16 h; active compounds read low | activity change, % at 57.5 µM | hit rate 4.7% among 360,000 | AID 743279, 2014; in the data active = activity change below about -50%; inconclusive = mostly about -30% to -49%
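THP-1 cells pretreated 1 hr with compounds (up to 57.5 uM final), then stimulated with LPS (250 ng/mL final) plus ATP (1.25 mM final); secreted IL-1B measured by AlphaLISA after 16 hr, decreased signal indicating inhibition.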
HT1080 IDH1KD tx – qHTS for induction of synthetic lethality in tumor cells producing 2HG: qHTS for the HT-1080-IDH1KD cell line; Potency, µM (doses to about 46.1 µM), for the others: at the top dose activity, negative = toxicity, hits mostly cytotoxic; HT-1080 IDH1 knockdown viability, ATP luminescence, 48 h; hit rate 2% among 360,000;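 also: potency is read from the fitted curve at half-maximal effect; 0% = DMSO wells and -100% = cell-free medium wells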
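Luminescent ATP read-out (CellTiter-Glo, 10 min at room temperature) after 48 h compound exposure at 37 °C gave viability of IDH1-knockdown HT-1080 cells. Activity was normalised to DMSO and cell-free wells, then fitted as concentration-response curves.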
DT40 TDP1 CPT – qHTS for Inhibitors of human tyrosyl-DNA phosphodiesterase 1 (TDP1): qHTS in cells in presence of CPT. hit rate 12% among 420,000. Potency, µM (series often up to 46.2 µM), for inactives: at the highest dose activity change, negative = growth inhibition, most hits filed as inhibitors. chicken DT40 Tdp1-/-;hTDP1 cells + 20 nM CPT, ATP luminescence, 48 h; also: potency is read from the fitted curve at half-maximal effect; nearly all actives have a fitted effect of over 55% in size
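Chicken DT40 Tdp1-/- cells complemented with human TDP1, 400 cells/well, exposed to compounds plus 20 nM camptothecin for at least 48 h at 37 C; viability read as ATP content by CellTiter-Glo luminescence.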
DT40 TDP1 no CPT – qHTS for Inhibitors of human tyrosyl-DNA phosphodiesterase 1 (TDP1): qHTS in cells in absence of CPT; DT40 Tdp1-/- hTDP1 cells, no CPT, ATP luminescence, 48 h; Potency, µM (titrated, usually from 46.2 µM), for inactives: at the highest dose activity change, negative = growth inhibition, usual class: inhibitors; hit rate 15% among 420,000; also: potency is read from the fitted curve at half-maximal effect; nearly all actives have a fitted effect of over 55% in size
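Seeded 400 DT40-hTDP1 cells/well (vehicle DMSO, no 20 nM CPT); pinned compounds; ≥48 hr at 37 °C; CellTiter-Glo luminescence as viability measure.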
HT1080NT lethal – qHTS for induction of synthetic lethality in tumor cells producing 2HG: qHTS for the HT-1080-NT fibrosarcoma cell line | HT-1080-NT fibrosarcoma viability, CellTiter-Glo ATP luminescence, 48 h | Potency, µM (top dose mostly 46.1 µM), without a hit: top-dose activity, negative = less viability, most hits filed as cytotoxic | hit rate 1.6% among 360,000 | AID 686970, 2013;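 also: NT is the 2HG producing partner of a matched IDH1 knockdown line; potency is read from the fitted curve at half-maximal effect; 0% = DMSO-treated cells and -100% = media-only wells without cells; nearly all actives have a fitted effect of over 55% in size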
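Read-out is CellTiter-Glo luminescence after 10 minutes at room temperature, following 48 hours' compound treatment of HT-1080-NT cells (750 cells/well, RPMI, 5% FBS, 37 degrees C).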
An asterisk follows results filed as active; ? = inconclusive; · = no result shown; [ ] = remark or other dose. Unless noted, calls follow the shape of the dose curve; as a rule, active = well fitted curve in the direction sought with a large enough effect; inconclusive = small, poorly fitted or top-dose-only effect, or another doubt; inactive = no such curve, though single readings can be large; an effect the other way counts as inactive or inconclusive. Unless noted, % is scaled to controls: 0 for no effect and ±100 for the full control effect.

SMILES | IL-1B inflam inh | HT1080 IDH1KD tx | DT40 TDP1 CPT | DT40 TDP1 no CPT | HT1080NT lethal
CCC(CO)[n+]1c(C)cc(/C=C2\Sc3ccccc3N2Cc2ccccc2)cc1C (stereo unspecified) | -104* | 3.3µM* | 2.3µM* | 2.3µM* | 3.3µM*
CCc1nnc2sc(-c3cc(-c4ccccc4)nc4ccccc34)nn12 | 14 | 23% | 35µM* | ? | -2%
COc1ccc(NC(=O)CCCc2nnc3n(CCC(C)C)c(=O)c4sccc4n23)cc1Cl | · | · | ? | 21µM* | ·
CCN(CC(=O)Nc1cccc(OC)c1)C(=O)c1cccc(S(=O)(=O)N2CCc3ccccc32)c1 | -13 | 2% | 23µM* | 16µM* | 0%
O=S(=O)(c1ccccc1)c1nc(-c2ccco2)oc1NCc1ccccc1 | 2 | ? | -10% | -16% | -23%
COc1ccccc1NC(=O)CCNS(=O)(=O)c1ccc2c(c1)CC(C)N2C(=O)C1CC1 (stereo unspecified) | 0 | 1% | ? | ? | 2%
Oc1ccc(O)c(Cc2nc3ccccc3[nH]2)c1 | -22 | -6% | ? | 8.2µM* | -18%
CC(C)c1nc2sc3c(NCc4ccccc4)ncnc3c2c2c1COC(C)(C)C2 | ? | 1% | 9.2µM* | ? | -2%
Cc1nc2ccccc2c2c1CC(C(C)(Cl)Br)O2 (stereo unspecified) | 39 | ? | 6.5µM* | 3.7µM* | ?
CC(C)CCNC(=O)CCCN1C(=O)c2ccccc2Sc2ncccc21 | · | · | 15µM* | ? | ·
CCCCNC(=O)CC1Nc2ccccc2NC1=O (stereo unspecified) | -3 | 13% | 6% | -5% | 6%
COc1ccc(C(=O)Nc2ccc(-c3nc4ccccc4s3)c(Cl)c2)cc1Cl | · | · | -22% | -13% | ·
Cc1cccc(N2CCN(CCNC(=O)C3COc4ccccc4C3)CC2)c1C (stereo unspecified) | · | · | ? | 23µM* | ·
COc1ccc2[nH]c(C)c(CCNc3ccc(C(F)(F)F)cc3[N+](=O)[O-])c2c1 | ? | -4% | ? | 29µM* | -5%
Cc1ccc(N=C2C(=S)N(c3ccc(C)cc3)C(=N)N2/N=C/c2ccc(Cl)cc2)cc1 | ? | 9% | 26µM* | 26µM* | 0%
CC/C(=N\Nc1ccccc1[N+](=O)[O-])c1ccc(O)cc1 | -23 | 21µM* | -20% | -10% | ?
CCOC(=O)Cn1nc(/C=C/c2ccc(OC)cc2)ccc1=O | -29 | -3% | -19% | -27% | 0%
C=CCC[C@H](Cc1ccc(F)cc1)C(=O)OC[C@@H](Cc1c[nH]c2ccccc12)NC(=O)[C@@H](CC=C)CC(=O)N[C@@H](CO)Cc1ccccc1 | -30 | ? | ? | 23µM* | ?
Nc1c(C(=O)Nc2ccccc2F)sc2nc(-c3cccnc3)ccc12 | -10 | 13µM* | 0% | ? | ?
COc1cc(OC)cc(C(=O)NC(C)CNc2ccc(Cl)cc2[N+](=O)[O-])c1 (stereo unspecified) | -6 | -2% | ? | 8.2µM* | -7%
C=C1CCN([C@@H](Cc2ccccc2)C(=O)NCc2ccc(Cl)c(Cl)c2)S(=O)(=O)c2ccccc21 | -17 | -14% | ? | ? | 0%
NS(=O)(=O)c1cccc(NC(=O)COC(=O)c2cc(-c3ccc(Cl)cc3)nc3ccccc23)c1 | ? | ? | ? | ? | -20%
CCc1nc(SCC(=O)N2CCCCC2)c2c(=O)n(C)c(=O)n(C)c2n1 | 6 | -1% | -11% | -13% | 2%
O=S(=O)(Nc1nc2n(n1)C(c1ccc(F)cc1)C=C(c1ccccc1)N2)c1ccccc1 (stereo unspecified) | · | · | ? | 21µM* | ·
